This passage reports growth results from PubChem BioAssay (NCI).

The panel holds about 83,000 compounds, 20% with a hit somewhere; the sample as a whole holds those more often.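 Cell lines were cultured in 96-well plates, exposed to a single compound concentration, and assessed for percent growth 48 hours later.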 Calls of active or inactive are those of the source. The calls were made as follows: active = growth percent below 10; inactive = the rest.

The subject of the first assay is NCI-H226 lung. Nature of the assay: NCI-60 one-dose screen, 48 h (100 = growth as untreated, 0 = no growth, -100 = all killed). To be noted: 10 µM unless noted.
As for `Oc1c(Cl)cc(Cl)c2ccc(Cn3cc(-c4cc(C(F)(F)F)cc(C(F)(F)F)c4)nn3)nc12`, the growth was 82.1% (inactive). `O=C1C(Cl)=C(Oc2ccccc2)C(=O)c2ccccc21`: the growth was 90.8% (inactive). The same measure, in the same setting: then `COc1ccccc1Nc1nc2c(s1)C1=CC[C@H]3[C@@H]4CC[C@H]([C@H](C)CCCC(C)C)[C@@]4(C)CC[C@@H]3[C@@]1(C)CC2`, with 103% (inactive); and `N#Cc1cccc(-c2c(-c3ccc4ccccc4c3)oc3ccccc3c2=O)c1`, with 71.2% (inactive).

Another assay relates to NCI-H322M lung. The description is as above. Conditions: 10 µM unless noted.
Consider `CCCc1cc(NC)nc(S(=O)(=O)CC)n1`, for which the growth is 106% (inactive). Same read-out and setting: with `Cc1ccc(Cl)cc1Nc1nc(C(F)(F)F)ccc1C(=O)N/N=C/c1cccnc1` the figure was 25.1% (inactive); with `Cc1ccc(/C=C2\CN(C(=O)OC(C)(C)C)C/C(=C\c3ccc(C)cc3)C2=O)cc1`, 98.7% (inactive). Same read-out and setting: then `O=C(Nc1cccc([N+](=O)[O-])c1)c1cc2ccccc2cc1O`, with 14.8% (inactive); and `NC(=O)c1c(NC(=O)c2ccccc2)sc2c1CCC(=O)C2`, with 88.2% (inactive); and `COc1cc(N2C(=O)[C@H](O)C2c2ccc(SC)cc2)cc(OC)c1OC` (some centres undefined), with 37.1% (inactive). The same measure, in the same setting: with `Cn1cc(-c2nc(-c3c[nH]c4ccncc34)cs2)c2ccccc21` the figure was 82.5% (inactive). In the case of `OCCNCCCOc1ccc2ncnc(Nc3ccc(Oc4cccc(C(F)(F)F)c4)c(Cl)c3)c2c1`, the growth is 21.5% (inactive). For `O=S(=O)(NCCNc1cc(-c2c(-c3cccc(O)c3)nc3sccn23)ccn1)c1ccc(C(F)(F)F)cc1`, the growth was 61.5% (inactive). On the same count and under the same terms, with `CCOC(=O)c1nc(Nc2ccc(NC(=O)Nc3ccc(F)cc3)cc2)c2ccccc2n1` the figure was 97% (inactive). Same read-out and setting: with `CCN1C(=O)N(CC)C2C1NN=c1s/c(=C\c3cccc([N+](=O)[O-])c3)c(=O)n12` (centres undefined) the figure was 45.5% (inactive). In the case of `C#Cc1cccc(Nc2ncnc3ccc(-c4cnc(N)nc4)cc23)c1`, the growth is -7.64% (active). Still for that read-out and setting: with `CCN(CC)CCSc1nc(-c2ccccc2)c(C#N)c(=O)[nH]1` the figure was 122% (inactive); with `CN1C(=O)/C(=C/c2cn(-c3ccccc3)nc2-c2ccccc2)SC1=S`, 107% (inactive).

Take `O=C1Nc2ccccc2/C1=C\c1nc(-c2ccccc2)n2ccccc12`: the growth is 92% (inactive). Still for that read-out and setting: with `COc1ccc(NC(=O)c2sc3nc(C)c(C(=O)/C=C/c4cccc(OC)c4)cc3c2N)cc1` the figure was 18% (inactive); with `Nc1nc2c([nH]1)c1[nH]c3ccccc3c1c1[nH]c3ccccc3c21`, 25.6% (inactive). Same read-out and setting: with `Cc1ccc(-c2nc3nc(-c4ccc(F)cc4)nc(N4CCNCC4)c3o2)cc1` the figure was 87.7% (inactive); with `COc1ccc(OC)c(C(=O)/C=C/c2cc3c(c(OC)c2OC)OCO3)c1`, 71.1% (inactive). As for `CN1C(=O)/C(=C/c2ccc(C(=O)Nc3ncc(Cc4ccc(Cl)cc4)s3)cc2)SC1=S`, the growth was 56% (inactive). Still for that read-out and setting: with `O=C(OCc1ccc2c(Cl)cc(Cl)c(O)c2n1)n1cncn1` the figure was 50.4% (inactive); with `C[C@]12C=CC(=O)C=C1CCC1C2[C@@H](O)C[C@@]2(C)C1CC[C@]2(O)C(=O)COC(=O)CCC(=O)O` (some centres undefined), 106% (inactive); with `COc1ccc2c(c1)c(-c1noc(C(=O)c3cn(C)c4ccc(Br)cc34)n1)cn2C`, 97% (inactive). The same measure, in the same setting: then `COc1ccc(/C=N/C2=C(C#N)C(c3cccc(Cl)c3)c3c(ccc4ccccc34)O2)cc1` (centres undefined), with 62.7% (inactive). With `Cc1ccccc1Cn1cnc2ccc(-c3cc(NC(=O)c4ccc(NC5CCN(C)CC5)cc4)n[nH]3)cc21`, the growth was 83.5% (inactive). The same measure, in the same setting: with `O=C1CC(N2C(=O)/C(=C/C(Cl)=C\c3ccc([N+](=O)[O-])cc3)SC2=S)C(=O)N1c1ccc(Cl)cc1` (centres undefined) the figure was 65.1% (inactive). For the compound `CCN(CC)CCOc1ccc(-c2c(-c3ccccc3)c(=O)oc3ccccc23)cc1`, the growth is 110% (inactive). Consider `CCNC(=O)c1[nH]cc(-c2ccccc2)c1-c1cc(OC)c2c(c1OC)OCO2`, for which the growth is 93.7% (inactive). On the same count and under the same terms, with `Cc1cc(=O)[nH]c2c(C#N)cnn12` the figure was 101% (inactive); with `COCCn1c(-c2csc(-c3cn(C)c4ccc(OC)cc34)n2)cc2cccnc21`, 82.4% (inactive); with `COC(=O)[C@]1(C)CCC[C@]2(C)[C@H]3C[C@H]4C(C(C)C)=C[C@]3(CC[C@H]21)[C@H]1[C@@H]4[C@@H](OCCC#N)CC[C@@H]1OCCC#N`, 98.6% (inactive).

For `O=C(NCCCCNC(=O)OCc1ccc2c(Cl)cc(Cl)c(O)c2n1)OCc1ccc2c(Cl)cc(Cl)c(O)c2n1`, the growth was 34.3% (inactive).

Regarding `COC(=O)c1c2c(c(C)[n+]([O-])c1C)C(=O)C=C(NCc1ccc(Br)cc1)C2=O`, the growth was -14.9% (active).

In the case of `CCCCCCNC(=O)Oc1ccc(/C(=C(/C)Cc2ccc(OC)cc2)c2ccc(OCCCN(C)C)cc2)cc1`, the growth was 70.5% (inactive). The same measure, in the same setting: then `CCCCCCC1(C)NCCO1` (centres undefined), with 87.3% (inactive); and `CC[C@]12C=CCN3CC[C@@]4(c5cc(NC(=O)CCC(=O)OCc6cn(Cc7ccc(F)cc7)nn6)c(OC)cc5N(C)[C@H]4[C@@](O)(C(=O)OC)[C@@H]1OC(C)=O)[C@@H]32`, with 94.3% (inactive). On the same count and under the same terms, with `Oc1c(Cl)cc(Cl)c2ccc(Cn3cc(-c4cc(C(F)(F)F)cc(C(F)(F)F)c4)nn3)nc12` the figure was 103% (inactive); with `O=C1C(Cl)=C(Oc2ccccc2)C(=O)c2ccccc21`, 83.1% (inactive); with `COc1ccccc1Nc1nc2c(s1)C1=CC[C@H]3[C@@H]4CC[C@H]([C@H](C)CCCC(C)C)[C@@]4(C)CC[C@@H]3[C@@]1(C)CC2`, 101% (inactive). The same measure, in the same setting: then `N#Cc1cccc(-c2c(-c3ccc4ccccc4c3)oc3ccccc3c2=O)c1`, with 64.6% (inactive).
